Reference: PubChem BioAssay (NCATS)
Values joined by “and” are separate entries in the source; they are usually repeats but may differ in a detail not shown here. Identical values can stand only once. Results filed as inconclusive are left out. Active and inactive are the calls of the source. Unless noted, calls come from the whole dose curve; as a rule, active = well fitted curve in the direction sought with a large enough effect; inconclusive = small, poorly fitted or top-dose-only effect, or another doubt; inactive = no such curve, though single readings can be large; an effect the other way counts as inactive or inconclusive.

Legend:
[1] = qHTS Assay for Lipid Storage Modulators (AID 1519; calls by dose curve; for activity change, negative = inhibition: % is set by controls: 0 for no effect and ±100 for the full control effect); conditions: Drosophila S3 cells, BODIPY lipid droplet/cell ratio, laser cytometry, cells loaded with oleic acid
Method in brief: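 Cells seeded at 5,000 per well were treated with compounds over a concentration series and loaded with oleic acid (400 uM, as added). Lipid droplet fluorescence (488 nm excitation, 500-530 nm channel) was read by laser-scanning cytometry and normalized to 20 uM Triacsin C.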

[2] = molecular target: DNA repair nuclease/redox regulator APEX1 (Homo sapiens) (UniProt P27695); test: qHTS Validation Assay for Inhibitors of the Human Apurinic/apyrimidinic Endonuclease 1 (APE1) (AID 1705;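 note: TAMRA fluorescence gain over two minutes as APE1 cuts a quenched THF abasic duplex; % is set by controls: 0 for no effect and ±100 for the full control effect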)
Method in brief: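 Fluorogenic double-stranded THF abasic-site substrate (5'-TAMRA/3'-BHQ-2), 50 nM final. Enzyme preincubated with compound 15 min at room temperature, then substrate added. Kinetic fluorescence (ex 525/em 598 nm) read three times at 60 s intervals; activity taken as third-minus-first read difference.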

[3] = Counterscreen for APE1 Inhibitors: Fluorescent Dye Displacement Validation Assay (AID 1707);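 note: plate controls were ThO with dsDNA and no compound for no effect and ThO without dsDNA for full effect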
Method in brief: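 Signal: ThO fluorescence (ex 480 nm/em 540 nm) on binding 50 nM dsDNA; displacement by test compound reduces it. Conditions: 250 nM dye, 50 mM Tris-HCl pH7.5, 2 mM MgCl2, 50mM NaCl, 0.01% Tween-20.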

[4] = molecular target: Endonuclease 4 (Escherichia coli (strain K12)) (UniProt P0A6C1); test: Counterscreen for APE1 Inhibitors: qHTS Validation Assay for Inhibitors of Endonuclease IV (AID 1708); note: % is set by controls: 0 for no effect and ±100 for the full control effect
Method in brief: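 Enzyme (2 nM) + compound, 15 min RT; add 50 nM TAMRA/BHQ-2 THF-site dsDNA; kinetic read ex525/em598, 3 reads/60 s; activity = read 3 − read 1. Buffer Tris pH 7.5, 50 mM NaCl, 2 mM MgCl2, DTT, Tween-20.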

[5] = qHTS for differential inhibitors of proliferation of Plasmodium falciparum line 7G8 (AID 1815);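 note: parasite growth measured after three days of incubation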; note: potency is the fitted concentration of half-maximal effect;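 for activity change, negative = inhibition: plate controls were vehicle wells for no effect and reference inhibitor wells for full effect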
[6] = qHTS for differential inhibitors of proliferation of Plasmodium falciparum line D10 (AID 1877);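 note: parasites grown with compound for 72 h before DNA staining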; note: potency is the fitted concentration of half-maximal effect;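 for activity change, negative = inhibition: plate controls were vehicle wells for no effect and reference inhibitor wells for full effect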
[7] = qHTS for differential inhibitors of proliferation of Plasmodium falciparum line W2 (AID 1883); conditions: Potency: Plasmodium falciparum W2 proliferation inhibition;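 note: parasites grown with compound for 72 h before lysis and staining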; note: potency is the fitted concentration of half-maximal effect;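 for activity change, negative = inhibition: 0% = vehicle wells and -100% = control inhibitor wells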
[8] = molecular target: Alpha-galactosidase A (Homo sapiens) (UniProt P06280); test: Counterscreen for Glucocerebrosidase Inhibitors: qHTS Assay for Human alpha-Galactosidase at pH 4.5 (AID 992); note: 0% is about no effect
Method in brief: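 Citrate buffer pH 4.5, Tween-20 0.005%. Enzyme 2 nM, substrate 80 uM, 20 min RT. Stop pH 10. Fluorescence Ex 365/Em 440. AC50 by Hill fit.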

[9] = molecular target: alpha-glucosidase (Oryza sativa, rice) (UniProt Q653V4); test: Counterscreen for Glucocerebrosidase Inhibitors: qHTS Assay for Rice alpha-Glucosidase at pH 5.0 (AID 997);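 note: 0% = full activity with enzyme and -100% = basal without enzyme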
Method in brief: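 Endpoint fluorogenic assay at pH 5.0: compounds (0.7 nM to 77 uM) titrated against 4 nM rice enzyme and 400 uM 4-MU-alpha-glucoside for 20 min at room temperature; NaOH/glycine stop, read ex 365/em 440 nm, Hill-fitted AC50.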

[10] = qHTS for differential inhibitors of proliferation of Plasmodium falciparum line GB4 (AID 1816); conditions: Potency: Plasmodium falciparum GB4 proliferation inhibition;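 note: parasite growth measured after 72 h incubation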; note: potency is the fitted concentration of half-maximal effect;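 for activity change, negative = inhibition: 0% = vehicle DMSO and -100% = reference inhibitor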
[11] = qHTS for differential inhibitors of proliferation of Plasmodium falciparum line 3D7 (AID 1876); note: potency is the fitted concentration of half-maximal effect
[12] = qHTS for differential inhibitors of proliferation of Plasmodium falciparum line Dd2 (AID 1882); conditions: Potency: Plasmodium falciparum Dd2 proliferation inhibition; note: nearly all actives have a fitted effect of over 65% in size; note: potency is the fitted concentration of half-maximal effect;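 for activity change, negative = inhibition: plate controls were DMSO vehicle for no effect and 0.29 µM artemisinin for full effect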
Method in brief: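 SYBR Green DNA fluorescence (ex 485, em 535 nm) after overnight lysis quantifies parasite growth; compound exposure lasted 72 h at 37 C on infected red cells at 2.5% hematocrit, 0.3% parasitemia (final). Artemisinin 0.29 uM and vehicle wells define normalization.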

[13] = Cell Viability - LYMP2-018 (AID 985);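 note: compound exposure lasted 24 hr at 37 °C; plate controls were DMSO only for no effect and tetraoctylammonium bromide at 92 µM for full effect; nearly all actives have a fitted effect of over 50% in size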
Method in brief: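 Seed 2500 lymphoblastoid cells per well, incubate 5 hr at 37 C, add compound and incubate 24 hr at 37 C, add CellTiter-Glo, wait 30 min at room temperature, then read luminescence.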

[14] = Cell Viability - LYMP2-020 (AID 986);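 note: cells exposed to compound for 24 h at 37 °C; plate controls were DMSO only for no effect and tetraoctylammonium bromide at 92 µM for full effect; nearly all actives have a fitted effect of over 55% in size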
Method in brief: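 Seed 2500 cells per well and incubate 5 hr at 37 C. Add compounds at a concentration series and incubate 24 hr at 37 C. Add CellTiter-Glo, wait 30 min at RT, read luminescence, and fit a Hill curve for AC50.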

[15] = Cell Viability - LYMP2-022 (AID 987);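 note: 0% = DMSO alone and full effect = tetraoctylammonium bromide at 92 µM; nearly all actives have a fitted effect of over 55% in size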
Method in brief: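 Cells were seeded at 2500 per well, rested 5 hr at 37 C, and treated with titrated compounds for 24 hr at 37 C. Cellular ATP was then quantified by luciferase luminescence, and AC50 values were derived from Hill-modelled concentration-response curves.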

[16] = Cell Viability - LYMP2-024 (AID 988);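 note: plate controls were DMSO only for no effect and 92 µM tetraoctylammonium bromide for full effect; nearly all actives have a fitted effect of over 60% in size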
Method in brief: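 qHTS cytotoxicity, human lymphoblastoid line, complete medium; 24 h cpd treatment, 37 C; CellTiter-Glo ATP luminescence readout; tetraoctylammonium bromide positive control; AC50 via Hill fit.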

[17] = Cell Viability - LYMP2-026 (AID 989);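 note: cells exposed to compound for 24 h at 37 °C; % is set by controls: 0 for no effect and ±100 for the full control effect; nearly all actives have a fitted effect of over 50% in size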
Method in brief: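 Cells are seeded at 2500 per well and held 5 hr at 37 C. Compounds are added in concentration series for 24 hr, then CellTiter-Glo reagent is applied and luminescence read.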

[18] = Cell Viability - LYMP1-002 - Assay at 24 hr (AID 993); note: % is set by controls: 0 for no effect and ±100 for the full control effect
Method in brief: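 Acute toxicity is measured as concentration-dependent loss of cellular ATP in a human lymphoblastoid line (Coriell LYMP1-002) after 24 h treatment in complete medium. ATP is quantified by luciferase luminescence and AC50 derived by Hill modelling.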

[19] = Cell Viability - LYMP1-002 - Assay at 40 hr (AID 994);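 note: 0% = DMSO only and full inhibition = 92 µM tetraoctylammonium bromide; nearly all actives have a fitted effect of over 60% in size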
Method in brief: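 Cells are plated at 2500 per well and rested 5 hr at 37 C. Compounds are added and incubated 40 hr at 37 C. CellTiter-Glo reagent is added for 30 min at room temperature before luminescence is read.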

[20] = measured here: cell count channel max response
[21] = measured here: lipid channel max response

Chain of Alpha-galactosidase A (Homo sapiens) (P06280 whole entry, looked up): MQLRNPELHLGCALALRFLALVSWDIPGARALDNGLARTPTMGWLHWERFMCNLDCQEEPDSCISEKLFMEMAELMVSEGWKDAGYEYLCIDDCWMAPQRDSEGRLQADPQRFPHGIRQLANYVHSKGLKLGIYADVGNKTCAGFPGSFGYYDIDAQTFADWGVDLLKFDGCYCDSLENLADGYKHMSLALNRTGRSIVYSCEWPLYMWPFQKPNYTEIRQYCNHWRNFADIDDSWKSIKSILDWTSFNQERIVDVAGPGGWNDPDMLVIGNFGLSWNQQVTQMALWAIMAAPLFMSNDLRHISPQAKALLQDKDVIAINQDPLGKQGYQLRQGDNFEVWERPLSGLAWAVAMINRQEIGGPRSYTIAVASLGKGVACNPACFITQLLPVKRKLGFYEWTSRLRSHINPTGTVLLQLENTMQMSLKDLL
Chain of DNA repair nuclease/redox regulator APEX1 (Homo sapiens) (P27695 whole entry, looked up): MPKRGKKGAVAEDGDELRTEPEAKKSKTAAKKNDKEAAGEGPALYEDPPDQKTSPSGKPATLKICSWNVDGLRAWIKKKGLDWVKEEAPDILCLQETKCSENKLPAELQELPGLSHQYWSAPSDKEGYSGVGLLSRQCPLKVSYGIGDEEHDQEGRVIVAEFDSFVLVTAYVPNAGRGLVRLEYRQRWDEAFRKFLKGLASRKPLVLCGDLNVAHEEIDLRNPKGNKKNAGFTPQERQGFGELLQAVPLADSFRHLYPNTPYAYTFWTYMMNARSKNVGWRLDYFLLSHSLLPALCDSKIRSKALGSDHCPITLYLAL

Cc1ccccc1C(OCCN(C)C)c1ccccc1 (configuration not stated)
-33.7%: max response [1, 21]
inactive: activity change, negative = inhibition ([1]; at 57.5 µM (top of the series)) -0.936% | outcome [2] | outcome [3] | outcome [4] | Potency [6]
-31.3%: max response [1, 20]
active: Potency [5] 3.98 µM | Potency [7] 0.708 µM

C1COC(NC(C2CC2)C2CC2)=N1
3.69%: max response [1, 20]
active: Potency [5] 7.94 µM | Potency [7] 14.1 µM
-12.8%: max response [1, 21]
inactive: outcome [8] | outcome [9] | activity change, negative = inhibition ([1]; at 25.7 µM (top of the series)) -4.99% | outcome [2] | outcome [3] | outcome [4]

CC(C)C[C@H](NC(=O)[C@@H](O)[C@H](N)Cc1ccccc1)C(=O)O
active: Potency [5] 2.51 µM | Potency [10] 2.51 µM | Potency [11] 0.631 µM | Potency [6] 2.82 µM | Potency [12] 2.24 µM | Potency [7] 1 µM
inactive: activity change, negative = inhibition ([1]; at 57.5 µM (top of the series)) -0.597% | outcome [3] | outcome [4]
-0.689%: max response [1, 21]
-1.56%: max response [1, 20]

O=C1CCc2cc(OCCCCc3nnnn3C3CCCCC3)ccc2N1
-20.7%: max response [1, 20]
inactive: outcome [8] | outcome [9] | activity change, negative = inhibition ([1]; at 57.5 µM (top of the series)) -9.74% | outcome [2] | outcome [3] | Potency [12]
-27.2%: max response [1, 21]
active: Potency [5] 14.1 µM

NC(=O)c1cnccn1
10.7%: max response [1, 20]
23.4%: max response [1, 21]
inactive: outcome [13] | outcome [14] | outcome [15] | outcome [16] | outcome [17] | outcome [8] | outcome [18] | outcome [19] | outcome [9] | activity change, negative = inhibition ([1]; at 57.5 µM (top of the series)) 8.38% | outcome [2] | outcome [3] | outcome [4] | Potency [5] | Potency [10] | Potency [11] | Potency [6] | Potency [12] | Potency [7]

Cc1[nH]c(=O)c(C#N)cc1-c1ccc2nccn2c1
21.7%: max response [1, 21]
inactive: outcome [8] | outcome [9] | activity change, negative = inhibition ([1]; at 57.5 µM (top of the series)) -1.62% | outcome [2] | outcome [3] | outcome [4] | Potency [5] | Potency [10] | Potency [11] | Potency [12]
25.3%: max response [1, 20]

CCOC(=O)C1=C[C@@]2(CC)CCCN3CCc4c(n1c1ccccc41)[C@H]32
-14.2%: max response [1, 20]
-15.3%: max response [1, 21]
inactive: outcome [8] | outcome [9] | activity change, negative = inhibition ([1]; at 25.7 µM (top of the series)) -1.77%

O=c1n(CCCN2CCN(c3cccc(Cl)c3)CC2)nc2ccccn12
37% and -15.6%: max response [1, 21]
20.6% and -14.9%: max response [1, 20]
inactive: outcome [8] | outcome [9] | activity change, negative = inhibition ([1]; at 57.5 µM (top of the series)) 10.8% and -2.4% | outcome [2] | outcome [3] | outcome [4] | Potency [11] | Potency [6] | Potency [12]

Oc1ccc(C2CNCCc3c2cc(O)c(O)c3Cl)cc1 (configuration not stated)
active: Potency [10] 10 µM | Potency [11] 10 µM | Potency [6] 11.2 µM | Potency [7] 10 µM
inactive: outcome [2] | outcome [3] | outcome [4] | Potency [12]

c1ccc([C@H]2CN3CCSC3=N2)cc1
21.4%: max response [1, 20]
20.7%: max response [1, 21]
inactive: activity change, negative = inhibition ([1]; at 57.5 µM (top of the series)) 0.161% | outcome [2] | outcome [3] | outcome [4] | Potency [5] | Potency [11] | Potency [6] | Potency [12]

O=c1[nH]cnc2[nH]ncc12
inactive: outcome [13] | outcome [14] | outcome [15] | outcome [16] | outcome [17] | outcome [8] | outcome [18] | outcome [19] | outcome [9] | activity change, negative = inhibition ([1]; at 57.5 µM (top of the series)) 3.88% and -0.195% | outcome [2] | outcome [3] | outcome [4] | Potency [5] | Potency [10] | Potency [11] | Potency [6] | Potency [12] | Potency [7]
3.2% and 58%: max response [1, 20]
12.9% and 60.4%: max response [1, 21]

CCCC(CCC)C(=O)O
inactive: outcome [13] | outcome [14] | outcome [15] | outcome [16] | outcome [17] | outcome [8] | outcome [18] | outcome [19] | outcome [9] | activity change, negative = inhibition ([1]; at 57.5 µM (top of the series)) 7.45% | outcome [2] | outcome [3] | outcome [4]
23.9%: max response [1, 20]
36.2%: max response [1, 21]
